Z-score and composite z-score data for five molecules are collected here from PubChem BioAssay.

A short description of test [1]: E. coli DRC41 culture turbidity changes, primary screen, E. coli filamentation inducer project, strain DRC41, OD650, 48 h (AID 1152).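 Note: E. coli MC1000 strain DRC41 lacking acrAB efflux pump and sulA.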 As to conditions: E. coli DRC41 (acrAB sulA), higher = more signal, called active from +8 up or from −8 down.
Test [2] can be described thus: small-molecule binders of probe aLefty1, primary screen, biochemical, small-molecule microarray, 635/667 nm fluorescence (AID 1153).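 Note: score merges spot fluorescence with signal-to-noise ratio from the scanned slide images.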 The following applies: higher = more signal.
Test [3] in a line: PSAC antagonists in infected red cells, primary screen, cell-based, P. falciparum Indochina, OD700, 1 h (AID 1154). As to conditions: P. falciparum Indochina infected RBC osmotic lysis, higher = more signal, called active from +8 up or from −8 down.
Test [4] is described as follows: PSAC antagonists in infected red cells, primary screen, cell-based, P. falciparum Indochina, OD700, 2 h (AID 1155).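 Note: lysis reports solute entry through the parasite surface anion channel PSAC; channel blockers reduce lysis of infected cells.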 As to conditions: P. falciparum Indochina infected erythrocytes, osmotic lysis OD700; higher = more signal, called active from +8 up or from −8 down.
Test [5] can be described thus: osmotic lysis modulators in infected erythrocytes, primary screen, PSAC antagonist project, cell-based, P. falciparum Indochina, OD700, 3 h (AID 1156). As to conditions: higher = more signal, called active from +8 up or from −8 down.
Test [6] can be described thus: PSAC antagonists in infected red cells, primary screen, cell-based, P. falciparum Indochina, OD700, 18 h (AID 1157). The following applies: P. falciparum Indochina infected erythrocytes, osmotic lysis OD700, 18 h; higher = more signal, called active from +8 up or from −8 down.
Test [7] in a line: modulators of S6 phosphorylation in cells, primary screen, cell-based, A549, cytoblot, luminescence, serum-stimulated (AID 1158).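 Note: serum-stimulated A549 lung adenocarcinoma cells; signal is phosphorylated S6 detected by cytoblot immunostaining with HRP secondary.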 As to conditions: A549 phospho-S6 cytoblot, 5 h, higher = more signal.
Test [8] addresses NADPH oxidase 2 (Homo sapiens) (UniProt P04839). Description: NOX2-dependent H2O2 signal modulators, primary screen, NOX inhibitor project, cell-based, HEK293-NOX2, PMA-stimulated, Amplex Red fluorescence (AID 1159). Note: test concentration not given here. The following applies: 45 min, higher = more signal, called active from +8 up or from −8 down.
Test [9] concerns the target NADPH oxidase 4 (Homo sapiens) (UniProt Q9NPH5). Description: NOX4-dependent H2O2 signal modulators, primary screen, NOX inhibitor project, cell-based, HEK293-NOX4, tetracycline-induced, Amplex Red fluorescence (AID 1160). As to conditions: 45 min, higher = more signal, called active from +8 up or from −8 down.
Test [10] concerns the target NADPH oxidase 5 (Homo sapiens) (UniProt Q96PH1). Description: NOX5-dependent H2O2 signal modulators, primary screen, NOX inhibitor project, cell-based, HEK293-NOX5, Amplex Red fluorescence (AID 1161). As to conditions: HEK293-NOX5, ionomycin, 45 min, higher = more signal.
Test [11] in a line: A549 cell viability effects, profiling panel, calcein-AM fluorescence, 48 h, basal (AID 1162). Note: test concentration not given here. The following applies: higher = more signal.
Test [12] is described as follows: adipocyte viability effects, profiling panel, cell-based, 3T3-L1 adipocytes, calcein-AM fluorescence, 48 h, basal (AID 1163). Note: test concentration not given here. The following applies: 3T3-L1 adipocytes viability, higher = more signal.
Test [13] can be described thus: HepG2 cell viability effects, profiling panel, calcein-AM fluorescence, 48 h, basal (AID 1164). Note: test concentration not given here. As to conditions: higher = more signal.
The nature of test [14]: MM1S cell viability effects, profiling panel, calcein-AM fluorescence, 48 h, basal (AID 1165).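 Note: viability of MM1S multiple myeloma cells under basal unstimulated conditions; test concentration not given here.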 As to conditions: higher = more signal.
The nature of test [15]: basal RPMI8226 viability, no added stimulus, profiling panel, cell-based, calcein-AM fluorescence, 48 h, PK04 Diversity Set (AID 1166).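 Note: cells grown under basal conditions without added stimulus; test concentration not given here.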 The following applies: RPMI8226 myeloma viability, higher = more signal.
Test [16] is described as follows: basal HepG2 mitochondrial membrane potential changes, profiling panel, cell-based, JC-1 fluorescence, 24 h, 100 nL compound (AID 1167). Note: test concentration not given here. The following applies: higher = more signal.
Test [17] can be described thus: basal 3T3-L1 adipocyte mitochondrial potential changes, profiling panel, cell-based, JC-1 fluorescence, 3T3-L1 adipocytes, 24 h, 100 nL compound (AID 1168). Note: test concentration not given here. As to conditions: JC-1 mitochondrial fluorescence, higher = more signal, called active from +8 up or from −8 down.
Test [18] is described as follows: basal RPMI8226 mitochondrial membrane potential changes, profiling panel, cell-based, JC-1 fluorescence, 24 h, 100 nL compound (AID 1169). Note: test concentration not given here. As to conditions: RPMI8226 myeloma, JC-1 mitochondrial potential fluorescence, higher = more signal.
Test [19] is described as follows: basal MM1S mitochondrial membrane potential changes, profiling panel, cell-based, JC-1 fluorescence, 24 h, 100 nL compound (AID 1170). Note: test concentration not given here. As to conditions: higher = more signal.
Test [20] in a line: A549 lung cancer cell viability effects, profiling panel, resazurin fluorescence, 24 h, PK04 Diversity Set (AID 1171). Note: test concentration not given here. As to conditions: higher = more signal, called active from +8 up or from −8 down. (In general: Alamar Blue is a resazurin reagent that responds to reducing activity.)

The source made the active and inactive calls.

NADPH oxidase 4 (Homo sapiens), sequence (Q9NPH5 whole entry, looked up): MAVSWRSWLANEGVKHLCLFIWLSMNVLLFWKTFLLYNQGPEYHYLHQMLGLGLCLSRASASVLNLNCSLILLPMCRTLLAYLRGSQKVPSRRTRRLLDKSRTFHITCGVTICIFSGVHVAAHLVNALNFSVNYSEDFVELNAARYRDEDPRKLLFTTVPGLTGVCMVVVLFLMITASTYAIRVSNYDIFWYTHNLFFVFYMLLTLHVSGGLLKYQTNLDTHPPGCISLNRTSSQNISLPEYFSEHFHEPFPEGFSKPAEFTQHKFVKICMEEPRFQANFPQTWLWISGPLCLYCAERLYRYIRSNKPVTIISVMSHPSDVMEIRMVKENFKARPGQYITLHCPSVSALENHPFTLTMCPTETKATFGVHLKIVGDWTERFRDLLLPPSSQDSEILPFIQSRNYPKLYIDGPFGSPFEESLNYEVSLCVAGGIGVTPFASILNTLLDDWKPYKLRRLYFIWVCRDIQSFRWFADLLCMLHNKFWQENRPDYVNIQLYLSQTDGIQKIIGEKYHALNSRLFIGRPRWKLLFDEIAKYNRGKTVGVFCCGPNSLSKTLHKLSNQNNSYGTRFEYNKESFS
NADPH oxidase 2 (Homo sapiens), sequence (P04839 whole entry, looked up): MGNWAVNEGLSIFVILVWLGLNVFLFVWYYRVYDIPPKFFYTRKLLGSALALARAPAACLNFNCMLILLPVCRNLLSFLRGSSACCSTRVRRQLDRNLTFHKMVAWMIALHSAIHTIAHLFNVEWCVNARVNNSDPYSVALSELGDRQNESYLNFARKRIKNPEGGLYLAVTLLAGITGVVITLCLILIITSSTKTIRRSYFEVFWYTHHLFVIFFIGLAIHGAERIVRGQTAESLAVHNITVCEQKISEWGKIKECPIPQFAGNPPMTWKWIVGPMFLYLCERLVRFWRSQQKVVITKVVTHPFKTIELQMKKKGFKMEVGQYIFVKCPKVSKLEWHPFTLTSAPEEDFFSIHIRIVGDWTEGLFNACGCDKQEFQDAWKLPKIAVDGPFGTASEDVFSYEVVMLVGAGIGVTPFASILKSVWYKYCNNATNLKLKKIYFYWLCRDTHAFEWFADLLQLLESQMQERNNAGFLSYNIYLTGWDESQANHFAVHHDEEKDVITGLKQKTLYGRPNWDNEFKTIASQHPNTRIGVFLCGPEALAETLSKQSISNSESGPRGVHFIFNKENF
NADPH oxidase 5 (Homo sapiens), sequence (Q96PH1 whole entry, looked up): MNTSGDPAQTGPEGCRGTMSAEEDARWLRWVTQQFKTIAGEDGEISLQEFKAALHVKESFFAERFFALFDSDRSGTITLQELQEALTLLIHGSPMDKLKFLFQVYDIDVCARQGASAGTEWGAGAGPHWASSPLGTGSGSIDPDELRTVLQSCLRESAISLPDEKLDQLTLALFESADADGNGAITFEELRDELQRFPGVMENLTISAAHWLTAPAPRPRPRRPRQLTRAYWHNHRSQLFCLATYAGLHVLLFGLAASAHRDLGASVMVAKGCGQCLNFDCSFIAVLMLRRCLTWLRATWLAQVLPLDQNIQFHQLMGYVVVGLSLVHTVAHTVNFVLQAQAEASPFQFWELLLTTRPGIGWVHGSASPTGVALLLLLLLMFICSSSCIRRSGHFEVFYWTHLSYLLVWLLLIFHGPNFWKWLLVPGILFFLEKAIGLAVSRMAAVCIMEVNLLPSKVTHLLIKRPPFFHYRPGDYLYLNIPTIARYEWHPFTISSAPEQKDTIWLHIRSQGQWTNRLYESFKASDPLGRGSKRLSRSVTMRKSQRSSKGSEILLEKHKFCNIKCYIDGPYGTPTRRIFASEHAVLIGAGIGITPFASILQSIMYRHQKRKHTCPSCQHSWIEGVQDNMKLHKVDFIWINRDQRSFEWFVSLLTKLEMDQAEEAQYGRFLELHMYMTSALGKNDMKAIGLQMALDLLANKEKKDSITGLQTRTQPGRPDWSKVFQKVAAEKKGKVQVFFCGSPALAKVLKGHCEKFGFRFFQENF

Regarding `CC(C)CNC(=O)[C@@]1(c2ccc([N+](=O)[O-])cc2)CC(=O)N(CC23CC4CC(CC(C4)C2)C3)[C@@H]1c1ccc(CO)cc1I`, the z-score was -0.998 (inactive) in test [1]; 17.2 (active) in test [3]; 3.11 (inactive) in [4]; 2.73 (inactive) in test [5]; 1.41 (inactive) in test [6]; -0.472 in [7]. Also, the z-score was 2 (inactive) in [8]; -1.12 (inactive) in [9]; 1.75 in test [10]; -0.394 in [11]; 0.604 in test [12]; -3.4 in test [13]. Besides, the z-score is -3.83 in test [14]; -4.32 in test [15]; 1.47 in [16]; -0.744 (inactive) in [17]; -0.948 in [18]; -0.674 in [19]. The z-score in test [20] was -2.77 (inactive). For the same molecule, in test [2], the composite z-score was -0.0114.

Regarding `O=C(NCc1ccccc1)[C@]1(CCS(=O)(=O)c2ccccc2)N=C(c2ccc(OCCCO)cc2)O[C@@H]1c1ccccc1`, the z-score was 0.673 (inactive) in [1]; 24 (active) in test [3]; 6.86 (inactive) in [4]; 1.85 (inactive) in test [5]; 1.45 (inactive) in [6]; -0.402 in test [7]. Moreover, the z-score in test [8] is 0.0459 (inactive); in test [9], 0.902 (inactive); in test [10], 0.242; in test [11], -0.649; in test [12] it was 0.0335; in test [13] it was -0.708. Further, the z-score in test [14] was -0.478; in test [15] it was -0.651; in test [16], 1.24; in test [17], 0.499 (inactive); in test [18] it was -0.762; in test [19], -1.75. Moreover, the z-score in test [20] was -0.704 (inactive). In test [2], this molecule gave a composite z-score of -0.345.

Regarding `CCCCCN1CC=CC23O[C@@H]4/C=C\CCC(C)OC(=O)C4[C@H]2C(=O)N(CCCCCO)[C@@H]3C1=O` (stereo not given in full), the z-score in [1] is 2.65 (inactive); in test [3], 0.42 (inactive); in test [4] it was -0.524 (inactive); in [5], -0.935 (inactive); in test [6] it was -0.875 (inactive); in [7] it was 0.832. Also, the z-score was 1.03 (inactive) in [8]; -0.177 (inactive) in [9]; 1.45 in [10]; -0.213 in test [11]; 1.56 in [12]; 0.167 in [13]. The z-score was 0.599 in [14]; -0.0704 in test [15]; -0.356 in test [16]; 0.637 (inactive) in [17]; -0.982 in test [18]; -0.617 in test [19]. In test [20], the z-score was 0.475 (inactive). Further, in test [2], the composite z-score is -0.493.

Regarding `[N-]=[N+]=NCc1ccccc1C[C@]1(C(=O)NCCN2CCOCC2)N=C(c2ccc(OCCCO)cc2)O[C@H]1c1ccccc1N=[N+]=[N-]`, the z-score in test [1] is 0.991 (inactive); in [3] it was 34.3 (active); in test [4] it was 31.4 (active); in test [5], 2.82 (inactive); in [6], 8.68 (active); in [7] it was -0.176. The z-score was -1.69 (inactive) in test [8]; 0.636 (inactive) in test [9]; -0.368 in test [10]; -0.872 in test [11]; 0.233 in [12]; -1.61 in [13]. Also, the z-score is -1.68 in test [14]; -0.806 in test [15]; 0.815 in test [16]; 0.707 (inactive) in test [17]; -1.02 in test [18]; -1.16 in [19]. Further, the z-score in [20] is -0.901 (inactive). The molecule also registered a composite z-score in test [2] of 0.586.

With `CCCCCN1CC=CC23O[C@@H]4C=CCOC(=O)[C@@H]4[C@H]2C(=O)N(CCCO)[C@@H]3C1=O` (stereo not given in full), the z-score was 3.22 (inactive) in test [1]; -0.322 (inactive) in test [3]; -0.397 (inactive) in [4]; 0.993 (inactive) in test [5]; -0.501 (inactive) in test [6]; 0.724 in test [7]. For the same molecule, the z-score was -0.169 (inactive) in test [8]; -0.724 (inactive) in test [9]; -1.14 in [10]; -0.279 in [11]; 2.21 in [12]; -0.721 in test [13]. Also, the z-score in [14] is 0.364; in [15], -0.0478; in test [16], -1.29; in test [17] it was -0.883 (inactive); in [18] it was -0.022; in [19], 0.208. In addition, the z-score in test [20] was -0.15 (inactive). Also, in test [2], the composite z-score was -0.149.
